Data taken from PubChem BioAssay AID1159580 (chemical genetic matrix, 2015).
Where “and” joins values, the source holds several entries; their conditions need not be identical. Identical values can stand only once. Among all 5,500 compounds or so, about 2,000 (36%) were called active. Another 18% or so got no clear call; they are omitted. Rule as the data show it: active = normalized growth mostly below about 0.91 (no sharp cut-off); inconclusive = no clear call, values can overlap the other calls; inactive = mostly above about 0.92. Some of the results follow.

Assay: chemical genetic growth profiling, strain panel (AID 1159580);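 also: tested at 20 µM; growth read once vehicle control cultures reached saturation at 30 °C; 1 = growth at the plate median or of vehicle wells; lower values mean less growth of the strain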
Conditions: S. cerevisiae deletion strains, growth OD

Measured: normalized growth

CC(=O)O[C@H]1C[C@@H](OC(C)=O)C(C)(C)C2CC(=O)[C@]3(C)C(CC[C@@]4(C)[C@H](c5ccoc5)OC(=O)[C@H]5O[C@]543)[C@]21C (some centres not stated)
inactive: locus YAL021C, strain ccr4, stronger effect = lower value 0.973 | locus YAL026C, strain drs2, stronger effect = lower value 0.982 | locus YAL030W, strain snc1, stronger effect = lower value 0.989 | locus YBL061C, strain skt5, stronger effect = lower value 0.993 | locus YBR009C, strain hhf1, stronger effect = lower value 0.99 | locus YBR021W, strain FUR4, stronger effect = lower value 0.984 | locus YBR023C, strain chs3, stronger effect = lower value 1.01 | locus YBR171W, strain sec66, stronger effect = lower value 0.999 | locus YBR229C, strain ROT2, stronger effect = lower value 0.999 | locus YBR231C, strain swc5, stronger effect = lower value 1.01 | locus YBR279W, strain paf1, stronger effect = lower value 0.969 | locus YCL011C, strain gbp2, stronger effect = lower value 0.998 | locus YCL016C, strain dcc1, stronger effect = lower value 0.997 | locus YCL029C, strain bik1, stronger effect = lower value 1.01 | locus YCL061C, strain MRC1, stronger effect = lower value 0.99 | locus YCL069W, strain vba3, stronger effect = lower value 0.99 | locus YCR088W, strain abp1, stronger effect = lower value 0.988 | locus YDL005C, strain med2, stronger effect = lower value 0.985 | locus YDL035C, strain GPR1, stronger effect = lower value 0.982 | locus YDL040C, strain nat1, stronger effect = lower value 0.999 | locus YDL074C, strain BRE1, stronger effect = lower value 0.981 | locus YDL101C, strain DUN1, stronger effect = lower value 1.02 | locus YDL185W, strain tfp1, stronger effect = lower value 0.998 | locus YDL192W, strain arf1, stronger effect = lower value 1 | locus YDR001C, strain nth1, stronger effect = lower value 0.976 | locus YDR069C, strain doa4, stronger effect = lower value 0.989 | locus YDR101C, strain arx1, stronger effect = lower value 0.997 | locus YDR137W, strain rgp1, stronger effect = lower value 0.974 | locus YDR159W, strain sac3, stronger effect = lower value 0.973 | locus YDR162C, strain NBP2, stronger effect = lower value 1 | locus YDR195W, strain ref2 0.94 | locus YDR297W, strain sur2, stronger effect = lower value 0.988 | locus YDR318W, strain mcm21, stronger effect = lower value 1.01 | locus YDR334W, strain swr1, stronger effect = lower value 0.983 | locus YDR335W, strain msn5, stronger effect = lower value 0.98 | locus YDR388W, stronger effect = lower value 1.01 | locus YDR392W, strain spt3, stronger effect = lower value 0.997 | locus YDR502C, strain sam2, stronger effect = lower value 1.03 | locus YEL003W, strain gim4, stronger effect = lower value 0.991 | locus YEL037C, strain rad23, stronger effect = lower value 0.988 | locus YEL061C, strain CIN8 (second series), stronger effect = lower value 0.994 | locus YER015W, strain faa2, stronger effect = lower value 0.994 | locus YER016W, strain bim1, stronger effect = lower value 0.991 | locus YER110C, stronger effect = lower value 1.02 | locus YER111C, strain swi4, stronger effect = lower value 1 | locus YER155C, strain BEM2 (second series), stronger effect = lower value 0.992 | locus YER155C, strain BEM2, stronger effect = lower value 1.01 | locus YER167W, strain BCK2, stronger effect = lower value 0.997 | locus YFR010W, strain ubp6, stronger effect = lower value 0.981 | locus YGL078C, strain dbp3, stronger effect = lower value 1.03 | locus YGL086W, strain mad1, stronger effect = lower value 1.01 | locus YGL167C, strain pmr1, stronger effect = lower value 0.997 | locus YGL173C, strain kem1, stronger effect = lower value 0.99 | locus YGL227W, strain vid30, stronger effect = lower value 0.993 | locus YGL240W, strain doc1, stronger effect = lower value 1.01 | locus YGL248W, strain PDE1, stronger effect = lower value 1 | locus YGL253W, strain hxk2, stronger effect = lower value 0.988 | locus YGR078C, strain PAC10, stronger effect = lower value 1.02 | locus YGR135W, strain pre9, stronger effect = lower value 1.06 | locus YGR252W, strain gcn5, stronger effect = lower value 0.994 | locus YHR013C, strain ard1, stronger effect = lower value 0.998 | locus YHR027C, strain rpn1, stronger effect = lower value 0.994 | locus YHR030C, strain SLT2, stronger effect = lower value 0.969 | locus YHR079C, strain IRE1 (second series), stronger effect = lower value 1.02 | locus YHR079C, strain IRE1, stronger effect = lower value 0.966 | locus YHR094C, strain hxt1, stronger effect = lower value 1.02 | locus YHR129C, strain ARP1, stronger effect = lower value 1.01 | locus YHR142W, strain chs7, stronger effect = lower value 1.01 | locus YHR200W, strain rpn10, stronger effect = lower value 1.02 | locus YIL066C, strain RNR3, stronger effect = lower value 0.998 | locus YIL073C, strain SPO22, stronger effect = lower value 1.32 | locus YIL125W, strain kgd1, stronger effect = lower value 1.01 | locus YIR030C, strain dcg1, stronger effect = lower value 1.01 | locus YJL092W, strain hpr5, stronger effect = lower value 0.994 | locus YJL095W, strain BCK1 (second series), stronger effect = lower value 0.996 | locus YJL095W, strain BCK1, stronger effect = lower value 1.04 and 0.973 | locus YJL115W, strain asf1, stronger effect = lower value 0.973 | locus YJL129C, strain trk1, stronger effect = lower value 0.991 | locus YJL134W, strain LCB3, stronger effect = lower value 1 | locus YJL154C, strain vps35, stronger effect = lower value 0.986 | locus YJL164C, strain tpk1, stronger effect = lower value 0.994 | locus YJL166W, strain qcr8, stronger effect = lower value 0.993 | locus YJL168C, strain set2, stronger effect = lower value 1.01 | locus YJL187C, strain SWE1 (second series), stronger effect = lower value 1.02 | locus YJL187C, strain SWE1, stronger effect = lower value 0.988 | locus YJR043C, strain POL32, stronger effect = lower value 0.958 | locus YJR066W, strain TOR1, stronger effect = lower value 0.915
